# Assay results as given in PubChem BioAssay (NCI).
# About 83,000 compounds went through this panel and 20% of them were active in at least one assay; those are over-represented in the sample as a whole.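 Percent growth is the endpoint: 0 to 100 indicates growth inhibition (40 means 60% inhibition), 0 means no net growth, and negative values indicate cell death.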 Unmarked numbers belong to inactive results. Activity calls are given as the source filed them. How the source made its calls: active means growth percent below 10; inactive means the rest.
# Key:
# Assay in all cases: NCI-60 one-dose screen, 48 h (100 = growth as untreated, 0 = no growth, -100 = all killed)
# [1] = test system: HT29 colon; conditions: 10 µM unless noted
# [2] = test system: SNB-75 CNS; conditions: 10 µM unless noted
# [3] = test system: U251 CNS; conditions: 10 µM unless noted
# [4] = test system: PC-3 prostate; conditions: 10 µM unless noted
# [5] = test system: SK-MEL-5 melanoma; conditions: 10 µM unless noted
# [6] = test system: UACC-62 melanoma; conditions: 10 µM unless noted
# [7] = test system: SK-MEL-28 melanoma; conditions: 10 µM unless noted
# [8] = test system: SK-MEL-2 melanoma; conditions: 10 µM unless noted
# [9] = test system: EKVX NSCLC; conditions: 10 µM unless noted
# [10] = test system: SN12C renal; conditions: 10 µM unless noted
# [11] = test system: UO-31 renal; conditions: 10 µM unless noted
# [12] = test system: TK-10 renal; conditions: 10 µM unless noted
# [13] = test system: ACHN renal; conditions: 10 µM unless noted
# [14] = test system: CAKI-1 renal; conditions: 10 µM unless noted
# [15] = test system: A498 renal; conditions: 10 µM unless noted
# [16] = test system: CCRF-CEM leukemia; conditions: 10 µM unless noted
# [17] = test system: MOLT-4 leukemia; conditions: 10 µM unless noted
# [18] = test system: LOX IMVI melanoma; conditions: 10 µM
# [19] = test system: SNB-19 CNS; conditions: 10 µM unless noted
SMILES,growth [1],growth [2],growth [3],growth [4],growth [5],growth [6],growth [7],growth [8],growth [9],growth [10],growth [11],growth [12],growth [13],growth [14],growth [15],growth [16],growth [17],growth [18],growth [19]
Cc1ccc2c(N)c(C(=O)Nc3ccc(OC(F)(F)F)cc3)sc2n1,75.2%,91.8%,84.6%,58.4%,26%,61.2%,85.5%,67.4%,26.9%,70.2%,56.2%,95.4%,61.2%,55.8%,119%,64.8%,63.1%,,
CN(C)c1ccnc(CNCCSC2(c3ccc(C(F)(F)F)cc3)c3ccccc3CCc3ccccc32)c1,-65.9% (active),-2.6% (active),-94.9% (active),-35.3% (active),-99.6% (active),-5.98% (active),-81.7% (active),-37.6% (active),-25.3% (active),,1.7% (active),0.0233% (active),-12.1% (active),-0.905% (active),-4.68% (active),-43.6% (active),-20.9% (active),-98.1% (active),
COc1ccc2nc(Nc3cccc(NC(=O)c4ccc(CN5CCCN(C)CC5)c(C(F)(F)F)c4)c3)ccc2c1,-69.7% (active),-35.3% (active),1.47% (active),-57% (active),-69.2% (active),-61.1% (active),-74.9% (active),-74.5% (active),-98.5% (active),-65.9% (active),-66.9% (active),-81.1% (active),-91.5% (active),-65.2% (active),-53.3% (active),-43.6% (active),-4.91% (active),,-76.4% (active)
COc1cc(-c2nc3cc(Cl)c(Cl)cc3[nH]2)ccc1OCc1nnc(-c2cccs2)o1,58.2%,114%,71.1%,50%,44.6%,21.3%,31.4%,65.7%,91.3%,33.7%,62.5%,125%,36%,67.7%,121%,91.8%,62.8%,,65.8%
CC(=O)Oc1ccc(/C=C/C(=O)N[C@@H](Cc2ccccc2)C(O)C(=O)NCc2ccccc2)cc1OC(C)=O (some centres not stated),113%,61.3%,73.8%,76.9%,81.8%,96.1%,88.4%,110%,90.6%,90.8%,38.8%,76.9%,85.5%,71.3%,115%,44.9%,55.5%,,83.5%
O=C(N/N=C/c1ccc(-c2ccc(O)cc2)o1)c1[nH]c2ccc(Br)cc2c1-c1ccccc1,-34.8% (active),-2.73% (active),-29.2% (active),-6.14% (active),-82.9% (active),-14.9% (active),-27% (active),1.84% (active),8.78% (active),-57.9% (active),1.62% (active),1.67% (active),-21.7% (active),5.94% (active),38.2%,4.83% (active),0.944% (active),,10.3%
C#CCOc1ccc(/C=N/Nc2nc(-c3cc4cc(OC)ccc4oc3=O)cs2)cc1OC,29.2%,102%,38.5%,20.8%,39.2%,54.4%,18.9%,55.2%,43.5%,42.3%,87.7%,89.5%,40.2%,39.2%,78.7%,66.3%,63.9%,22.8%,75.3%
CC(=O)c1cccc(NC(=O)CCC(=O)NS(=O)(=O)c2ccc(C)cc2)c1,106%,,104%,105%,109%,102%,108%,115%,99.5%,111%,92.5%,103%,105%,101%,137%,99%,107%,104%,98.5%
COc1cc2oc(-c3cccc(NC(=O)[C@H](Cc4ccccc4)NC(=O)OC(C)(C)C)c3)cc(=O)c2c(OC)c1OC,22.8%,97.6%,36.6%,39.7%,17.9%,54.6%,49.9%,20.9%,55.9%,32%,18.2%,45.2%,18.1%,31.7%,77.9%,32%,9.42% (active),,40%
C=C1CCC2C3(C)COC(c4ccccc4F)OC3CCC2(C)C1CC(O)C1=CCOC1=O (configuration not stated),8.43% (active),43.9%,53.4%,36.5%,65.8%,73.6%,47.6%,17.2%,85.3%,39.1%,11.7%,107%,-23% (active),66%,141%,16.7%,48.9%,,81.5%
N#Cc1c(-c2ccc(Cl)cc2)nc2n[nH]c(-c3ccc(Cl)cc3)c2c1-c1ccc(C(F)(F)F)cc1,0.823% (active),-17.5% (active),-33.6% (active),8.27% (active),-84% (active),-58.6% (active),1.54% (active),-66.9% (active),-10.5% (active),-5.91% (active),-1.42% (active),15.9%,2.15% (active),-20.1% (active),50.5%,-7.76% (active),12.8%,,11.3%
COc1ccc(C(=O)/C=C/c2cccc(Br)c2)cc1S(N)(=O)=O,-56.4% (active),-17% (active),-98.4% (active),-34.6% (active),,-55.8% (active),-55.6% (active),-26% (active),-68.4% (active),-79.2% (active),-91.8% (active),,-95.2% (active),-79.9% (active),93.3%,,,-91.7% (active),-42.8% (active)
Cc1ccc([C@H]2C(C(=O)c3ccc(Cl)cc3)C3(N[C@@H]2c2ccccc2)C(=O)Nc2ccc(Cl)cc23)cc1 (some centres not stated),3.1% (active),,47.9%,14%,77.9%,33.8%,69.4%,49.9%,59.8%,-1.19% (active),31.2%,65.7%,38.7%,39.1%,94%,66.3%,3.24% (active),39.8%,66.2%
CCCCCCn1c(O)c(N=Nc2nc(-c3cc4ccccc4oc3=O)cs2)c2ccccc21,-39.7% (active),81.4%,-57.5% (active),-2.73% (active),-64.8% (active),-2.7% (active),-39.3% (active),79.7%,1.67% (active),63.8%,75.1%,90.4%,81.4%,58.9%,88%,5.68% (active),23.4%,-63.9% (active),40%
Cc1ccc(NC(=O)[C@]23CCC(C)(C)CC2C2=CCC4[C@@]5(C)C[C@@H](O)[C@H](O)[C@@](C)(CO)C5CC[C@@]4(C)[C@]2(C)CC3)cc1 (some centres not stated),-50% (active),74.4%,26.8%,5.82% (active),-83.2% (active),34.3%,47.9%,34.1%,24.4%,,25.4%,48%,23.7%,29.2%,-1.05% (active),-1.64% (active),0.258% (active),-6.45% (active),
O=C(NNc1ccccc1)n1c(=O)c2ccccc2c(=O)n1-c1ccccc1,98.8%,80.3%,94.1%,92.6%,101%,91.2%,104%,117%,91.3%,85.9%,81.5%,95%,93.7%,77.2%,101%,99.5%,91.3%,,94.6%
C#CCOc1ccc(/C=N/Nc2nc(-c3ccc(F)cc3)cs2)cc1OC,78.8%,81.8%,89.4%,24.2%,3.86% (active),46.7%,76.5%,60.8%,62.5%,68.9%,48.4%,,64.5%,56.2%,80.7%,26.3%,12.1%,62.4%,77.5%
